# Reference: PubChem BioAssay (EPA / NIEHS)
# Inconclusive results are not listed. The source made the active and inactive calls. Rule for the calls: active = hit-call score of the fitted dose curve at least 0.9, where 1 is the maximum; inconclusive = response in the unintended direction; inactive = score below 0.9.
# Experiments:
# [1] = target: Luciferin 4-monooxygenase (Photinus pyralis) (UniProt P08659); assay: CCTE_Simmons_QuantiLum_inhib_2: CCTE's Firefly Luciferase Inhibition Assay, Simmons Lab (AID 2283767);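 for AC50: potency for inhibitors that lower luciferase luminescence relative to DMSO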
# Summary of the method: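 Recombinant firefly luciferase (5 ng/well, 200 mM potassium phosphate with 1 mg/ml BSA) was exposed to 8 concentrations from 5 nM to 87.5 uM (final, 0.5% DMSO) for 30 min at 37C in the dark. Loss of luminescence versus DMSO was read after injecting D-luciferin/ATP-analogue reagent.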
# [2] = target: zebrafish Estrogen Receptor (ESR1), esr1 (gene 259252) (UniProt P57717); assay: ATG_zfER1_XSP1: Attagene TRANS-FACTORIAL Multi-Species (XSP1) HepG2 Assay for zebrafish Estrogen Receptor (ESR1) (AID 2283772)
# Summary of the method: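 HepG2 cells were transiently transfected with multiplexed GAL4-UAS reporter units driven by chimeric NR-GAL4 proteins, dosed for 24 h with 3 nM 6-alpha-fluorotestosterone present, and reporter mRNA quantified by RT-PCR and capillary electrophoresis versus DMSO.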
# [3] = system: zebrafish Estrogen Receptor (ESR2B), gene 317733; assay: ATG_zfER2b_XSP1: Attagene TRANS-FACTORIAL Multi-Species (XSP1) HepG2 Assay for zebrafish Estrogen Receptor (ESR2B) (AID 2283773)
# Summary of the method: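 HepG2 cells transiently transfected with GAL4-UAS reporter units for chimeric zebrafish ER2b-Gal4, with 3 nM 6-alpha-fluorotestosterone present; reporter mRNA measured 24 h after dosing by RT-PCR and capillary electrophoresis, gain versus DMSO.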
# [4] = system: frog Estrogen Receptor (ESR2), gene 100174814; assay: ATG_frER2_XSP1: Attagene TRANS-FACTORIAL Multi-Species (XSP1) HepG2 Assay for frog Estrogen Receptor (ESR2) (AID 2283774)
# Summary of the method: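 HepG2 cells transiently transfected with GAL4-UAS reporter units expressing chimeric frog ER-Gal4; 3 nM 6-alpha-fluorotestosterone present. After 24 h dosing, reporter mRNA quantified by RT-PCR and capillary electrophoresis; gain-of-signal fitted relative to DMSO.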
# [5] = ACEA_AR_agonist_AUC_viability: ACEA Biosciences xCELLigence Real-Time Cell Analysis on Androgen Receptor Agonism for Viability (AID 2283775);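 note: viability read 80 hours after compound addition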
# Summary of the method: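 Read-out is area under the impedance curve at 80 h post-dose in 22Rv1 cells, with DMSO as baseline and signal loss taken as reduced viability. Compounds ran in duplicate from 100 uM final.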
# [6] = ACEA_AR_antagonist_AUC_viability: ACEA Biosciences xCELLigence Real-Time Cell Analysis on Androgen Receptor Antagonism for Viability (AID 2283776);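 note: 22Rv1 human prostate cancer cells growing on impedance electrode plates; area under impedance growth curve at 80 h after dosing as viability; hits lower the growth signal relative to DMSO meaning cytotoxicity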
# Summary of the method: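 Real-time electrical impedance tracks 22Rv1 proliferation after continuous compound exposure (top 100 uM final, 1:4 steps, 8 concentrations). The 80 h area-under-curve serves as the cytotoxicity readout relative to DMSO.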
# [7] = system: frog Estrogen Receptor (ESR1), gene 398734; assay: ATG_frER1_XSP1: Attagene TRANS-FACTORIAL Multi-Species (XSP1) HepG2 Assay for frog Estrogen Receptor (ESR1) (AID 2283777)
# Summary of the method: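 HepG2 cells transiently transfected with frog ER–GAL4 chimera and GAL4-UAS reporter, with 3 nM 6-alpha-fluorotestosterone present; 24 h dosing, reporter mRNA quantified by RT-PCR and capillary electrophoresis, gain of signal versus DMSO.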
# [8] = system: zebrafish Estrogen Receptor (ESR2A), gene 317734; assay: ATG_zfER2a_XSP1: Attagene TRANS-FACTORIAL Multi-Species (XSP1) HepG2 Assay for zebrafish Estrogen Receptor (ESR2A) (AID 2283778)
# Summary of the method: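 HepG2 cells transiently transfected with GAL4-UAS reporter units driven by a zebrafish ESR2A–Gal4 chimera; 24 h compound exposure with 3 nM 6-alpha-fluorotestosterone present. Reporter mRNA measured by RT-PCR with fluorescent capillary electrophoresis, fitted positive versus DMSO.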
# [9] = target: chicken Estrogen Receptor (ESR1), ESR1 (gene 396099) (UniProt P06212); assay: ATG_chERa_XSP1: Attagene TRANS-FACTORIAL Multi-Species (XSP1) HepG2 Assay for chicken Estrogen Receptor (ESR1) (AID 2283779)
# Summary of the method: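 HepG2 cells transiently transfected with GAL4-UAS reporter units for chimeric chicken ERα-Gal4, dosed 24 h with 3 nM 6-alpha-fluorotestosterone present. Reporter mRNA by RT-PCR and capillary electrophoresis; gain-of-signal fit versus DMSO.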
# Sequence of Luciferin 4-monooxygenase (Photinus pyralis) (P08659 whole entry, looked up): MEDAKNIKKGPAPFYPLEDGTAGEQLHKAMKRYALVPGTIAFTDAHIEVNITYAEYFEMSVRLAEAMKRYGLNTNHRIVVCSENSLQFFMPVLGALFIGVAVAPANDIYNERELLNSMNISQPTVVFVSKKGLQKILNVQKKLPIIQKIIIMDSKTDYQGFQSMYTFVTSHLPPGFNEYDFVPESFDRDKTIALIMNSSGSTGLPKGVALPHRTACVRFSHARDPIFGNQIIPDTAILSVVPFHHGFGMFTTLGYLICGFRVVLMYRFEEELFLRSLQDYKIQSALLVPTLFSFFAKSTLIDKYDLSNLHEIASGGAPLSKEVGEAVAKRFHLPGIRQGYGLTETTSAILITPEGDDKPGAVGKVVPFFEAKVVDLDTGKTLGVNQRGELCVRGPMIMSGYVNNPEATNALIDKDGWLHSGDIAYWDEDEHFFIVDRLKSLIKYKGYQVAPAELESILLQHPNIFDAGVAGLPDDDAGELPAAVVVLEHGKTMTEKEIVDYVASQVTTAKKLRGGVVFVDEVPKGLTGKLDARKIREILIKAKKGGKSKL
# Sequence of zebrafish Estrogen Receptor (ESR1), esr1 (gene 259252) (P57717 whole entry, looked up, the tested form may be a part): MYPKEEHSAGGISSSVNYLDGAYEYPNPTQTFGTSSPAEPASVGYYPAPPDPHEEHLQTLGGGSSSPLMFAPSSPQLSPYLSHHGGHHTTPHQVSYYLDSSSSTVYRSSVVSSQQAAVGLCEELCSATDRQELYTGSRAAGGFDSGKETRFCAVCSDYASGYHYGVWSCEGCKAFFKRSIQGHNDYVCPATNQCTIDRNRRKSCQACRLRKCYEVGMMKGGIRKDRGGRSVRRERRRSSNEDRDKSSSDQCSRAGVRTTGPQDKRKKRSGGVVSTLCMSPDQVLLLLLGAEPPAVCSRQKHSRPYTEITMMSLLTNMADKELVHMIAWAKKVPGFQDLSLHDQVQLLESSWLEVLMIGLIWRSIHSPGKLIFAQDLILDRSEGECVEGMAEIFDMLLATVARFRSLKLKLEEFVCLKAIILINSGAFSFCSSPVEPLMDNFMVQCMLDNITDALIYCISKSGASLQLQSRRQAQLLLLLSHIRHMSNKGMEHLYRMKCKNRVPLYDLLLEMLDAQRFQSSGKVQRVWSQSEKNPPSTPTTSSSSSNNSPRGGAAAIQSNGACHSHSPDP
# Sequence of chicken Estrogen Receptor (ESR1), ESR1 (gene 396099) (P06212 whole entry, looked up, the tested form may be a part): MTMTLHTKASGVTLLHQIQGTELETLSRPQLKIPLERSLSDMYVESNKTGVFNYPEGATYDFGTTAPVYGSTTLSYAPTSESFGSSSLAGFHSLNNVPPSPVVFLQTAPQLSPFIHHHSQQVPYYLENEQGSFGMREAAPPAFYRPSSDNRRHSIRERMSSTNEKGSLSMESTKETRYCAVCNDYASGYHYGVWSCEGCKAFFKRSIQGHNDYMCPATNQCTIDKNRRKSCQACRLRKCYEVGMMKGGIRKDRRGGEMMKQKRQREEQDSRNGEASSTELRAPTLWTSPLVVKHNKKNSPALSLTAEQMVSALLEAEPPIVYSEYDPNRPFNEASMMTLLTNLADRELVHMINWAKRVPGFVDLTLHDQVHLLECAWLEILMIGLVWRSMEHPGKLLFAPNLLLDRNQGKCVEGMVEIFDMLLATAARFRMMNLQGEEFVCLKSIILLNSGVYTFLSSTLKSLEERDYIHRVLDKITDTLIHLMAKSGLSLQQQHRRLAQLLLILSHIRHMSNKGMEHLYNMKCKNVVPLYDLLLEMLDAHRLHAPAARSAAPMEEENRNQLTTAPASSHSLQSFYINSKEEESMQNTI
structure (smiles),measurement,setting,value
CC/C(=C(/CC)c1ccc(O)cc1)c1ccc(O)cc1,outcome,[1],inactive
same,AC50,[2],0.00024 µM (active)
same,AC50,[3],67.1 pM (active)
same,AC50,[4],78 pM (active)
same,AC50,[5],21.3 µM (active)
same,AC50,[6],18 µM (active)
same,AC50,[7],51.7 pM (active)
same,AC50,[8],48.5 pM (active)
same,AC50,[9],42.9 pM (active)
OC12N=C(c3ccccc3)SC1Cc1cc(Cl)ccc12 (configuration not stated),AC50,[1],17.1 µM (active)
same,AC50,[5],83.3 µM (active)
same,AC50,[6],76.2 µM (active)
O=C1CCC(C2CCCCC2)CC1,AC50,[1],3.38 µM (active)
same,AC50,[5],50 µM (active)
same,AC50,[6],74.1 µM (active)
CCCCCCCCCCCO,AC50,[5],90.2 µM (active)
same,AC50,[6],85 µM (active)
O=C1c2ccccc2C(=O)N1CCc1noc(-c2ccc(CN3CCCCCC3)s2)n1,AC50,[5],13.2 µM (active)
same,AC50,[6],6.41 µM (active)
COc1ccc2cc(S(=O)(=O)N[C@H](CC(=O)N[C@H](Cc3ccc(CN4[C@H](C)CCC[C@@H]4C)cc3)C(=O)N(C)C(C)C)c3ccc4c(c3)OCO4)ccc2c1,AC50,[5],9.68 µM (active)
same,AC50,[6],9.32 µM (active)
CCCCCc1ccc(N)cc1,outcome,[1],inactive
same,AC50,[5],50 µM (active)
same,outcome,[6],inactive
CCN(Cc1cccc(S(=O)(=O)O)c1)c1ccc(C(=C2C=CC(=[N+](CC)Cc3cccc(S(=O)(=O)O)c3)C=C2)c2ccccc2S(=O)(=O)[O-])cc1,AC50,[1],15.8 µM (active)
same,outcome,[6],inactive
CC(C)(C)c1cc(/C=C2\SC(N)=NC2=O)cc(C(C)(C)C)c1O,outcome,[1],inactive
same,AC50,[5],13.5 µM (active)
same,AC50,[6],15.2 µM (active)
NCc1cccc(C2CCN(C(=O)c3ccc(C#Cc4ccccc4F)o3)CC2)c1,outcome,[1],inactive
same,AC50,[5],21.2 µM (active)
same,AC50,[6],22.1 µM (active)
